# Only a selection was taken, and hits are over-represented in it overall.
# RMI-FANCM inh = inhibitors of human RMI core complex binding to FANCM MM2; FP signal (polarization) at 33 µM; Fluorescence polarization, RMI core complex with F-MM2 peptide; stronger effect = lower value; 0.58% of 70,000 active; AID 1159607; in the data active means FP signal below about 40
# * marks the source's active call; other numbers are inactive results; ! = a repeat was not active.
SMILES,RMI-FANCM inh
CC[C@@]1(O)C[C@H](O[C@H]2C[C@H](N(C)C)[C@H](O)[C@H](C)O2)c2c(cc3c(c2O)C(=O)c2c(O)ccc(O)c2C3=O)[C@H]1C(=O)OC,55
CCN(CC)C(=O)N[C@@H]1C[C@@H]2c3cccc4[nH]cc(c34)C[C@H]2N(C)C1,52
Cc1ccccc1Cn1cccc(C(=O)Nc2cccc(Cl)c2Cl)c1=O,10*
CC(C)(O)[C@@H]1[C@H]2OC(=O)[C@@H]1[C@]1(O)C[C@H]3O[C@]34C(=O)O[C@H]2[C@]14C (tested in a mixture with another compound),30*
CN(C)CC#Cc1ccc(C=C(C#N)C#N)cc1,63
CC[C@@H](CO)NC(=O)[C@@H]1C=C2c3cccc4[nH]cc(c34)C[C@H]2N(C)C1,4*!
C=C(C)[C@H]1Cc2c(ccc3c2O[C@@H]2COc4cc(OC)c(OC)cc4[C@@H]2C3=O)O1,56
COc1cc(CCN)ccc1O,57
O=C(Cc1ccc(F)cc1)N1CCN(Cc2nc(-c3cccs3)cs2)CC1,61
COc1cc2c(cc1OC)[C@@H]1C(=O)c3ccc(OC)c(CC=C(C)C)c3O[C@@H]1CO2,29*
CCOc1ccccc1/C=C(\C)[N+](=O)[O-],59
CCn1ccc(C(=O)Nc2ccc(Cl)cc2C(=O)c2ccccc2Cl)n1,87
CC12CCC3C(Br)(CC31C)C2=O (configuration not stated),59
CCCCOC(=O)c1ccc(NC(=O)c2cccn(Cc3ccc(C(F)(F)F)cc3)c2=O)cc1,53
CCc1cc2c(cc1-c1csc(-c3ccc(OC)cc3)n1)C(C)(C)CCC2(C)C,65
CC(=O)c1cccc(NC(=O)c2cccn(Cc3ccccc3C)c2=O)c1,63
COc1cc2c(cc1OC)[C@@H]1C(=O)c3ccc4c(c3O[C@@H]1CO2)CC(C(C)C)O4 (some centres not stated),55
COc1ccc(CC(=O)N2CCN(Cc3nc(-c4cccs4)cs3)CC2)cc1OC,60
C[C@@H]1C(=O)O[C@H]2[C@H]1CC[C@@]1(C)C=CC(=O)[C@@]3(C)O[C@@]213,31*!
O=C(NP(=O)(N1CCOCC1)N1CCOCC1)C(Cl)(Cl)Cl,67
CCSc1nnc(NC(=O)c2cccn(Cc3ccc(F)cc3)c2=O)s1,53
CC(=O)O[C@H]1CC[C@@]2(C)C(=CC[C@@H]3[C@@H]2CC[C@]2(C)C(=O)CC[C@@H]32)C1,9*
Cc1nn(-c2ccccc2)cc1C=C1C(=O)NC(=S)NC1=O,88
Cc1nnc(N)n1N,65
CC[C@@]1(O)C[C@H](O)c2c(cc3c(c2O)C(=O)c2c(O)ccc(O)c2C3=O)[C@H]1C(=O)OC,26*
SMILES,RMI-FANCM inh
COc1ccc2nc(N3CCNCC3)sc2c1,71
O=c1cccc2n1CC1CC2CN(C(=S)NCc2ccccc2)C1 (configuration not stated),60
Brc1ccc2nc(N3CCNCC3)sc2c1,73
Cc1[nH]c2ccc(O)cc2c1CCN,49
Cc1cccc(NC(=O)c2cccn(Cc3ccc(Br)cc3)c2=O)c1C,50
CC(C)(C)c1csc(CN2CCN(C(=O)Cc3ccc(Cl)cc3)CC2)n1,60
O=C(Nc1ccc(Br)cc1C(=O)c1ccccc1)c1ccc2c(c1)CCCC2,52
c1ccc(-n2cccc2-c2nc(N3CC3)nc(N3CC3)n2)cc1,106
CC(C)(O)[C@@H]1[C@H]2OC(=O)[C@@H]1[C@]1(O)C[C@H]3O[C@]34C(=O)O[C@H]2[C@]14C,53
O=C(c1ccccc1)c1cc(Br)ccc1NC(=O)C1CC1,58
